# Measurements as given in PMC4242493, “Sequence specificity incompletely defines the genome-wide occupancy of Myc”.
# Whole data set: some 33,000 sequences, median “normalized occupancy” near 0.075, cut for the highest 2% near 0.095. For the sample, the highest values were picked, then their nearest neighbours and some sequences at random.
# Biological target: MaxL homodimer (Homo sapiens, UniProt P61244 1-160)
# Assay: universal protein-binding microarray (PBM); PBS-based mixture, 10 nM His-tagged protein dimer, 2% milk, 200 ng/uL BSA, 50 ng/uL salmon testes DNA, 0.02% TX-100; detection with Alexa 488 anti-His antibody;; high values mean tight binding
# Conditions: protein: recombinant; tags: C-terminal His-tag (pET21a); chain copies: 2; dsDNA, one strand shown
# Procedure, shortened: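 Binding occupancy is a fluorescence intensity normalised to the intensity of the highest-ranked sequence word. Those intensities came from 8-mers on Agilent 4 x 44 K 'all 10-mer' universal arrays incubated with 10 nM His-tagged protein dimer. Bound protein was detected with 10 ng/μL fluorophore-conjugated anti-His antibody before scanning on a GenePix 4400A.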
# MaxL homodimer, sequence (P61244 whole entry): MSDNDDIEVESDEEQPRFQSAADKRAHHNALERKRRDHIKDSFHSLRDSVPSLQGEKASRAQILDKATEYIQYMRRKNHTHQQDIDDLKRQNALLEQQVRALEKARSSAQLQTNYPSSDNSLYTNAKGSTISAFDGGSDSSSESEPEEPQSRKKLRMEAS
row,Sequence,binding signal [normalized occupancy]
1,GCACGTTA,0.104
2,ACGGCATC,0.0761
3,AACGCGAC,0.0746
4,CCGCATGC,0.128
5,CCACGGGG,0.097
6,TACATGGA,0.0848
7,GAATGTGC,0.0815
8,CATTTGTA,0.0834
9,GCACGCAC,0.0902
10,GTACGCTA,0.0796
11,ACTGCACT,0.0733
12,CACACACA,0.087
13,ACATCCTA,0.0822
14,CATATGCC,0.095
15,ATAGACCC,0.0762
16,ATGTGAGG,0.0857
17,CAGAGACA,0.0742
18,ATTGTAAC,0.0837
19,AATGTTAC,0.0779
20,ATTGGGGC,0.0771
21,CATGCGCG,0.11
22,ACATGCCT,0.0828
23,AGAATGTC,0.0744
24,CCTCGTTC,0.0806
25,AGCGCGTG,0.117
26,GATTCACC,0.0757

row,Sequence,binding signal [normalized occupancy]
1,CTTCTATC,0.0768
2,ACGCACAT,0.0968
3,ATCATGAG,0.09
4,ATCGTGCG,0.0851
5,ATCGCGTA,0.0764
6,AGAGTGAC,0.0747
7,AATGTGGG,0.0907
8,GCACGCGC,0.15
9,CACGTTCG,0.0852
10,AACGTGCC,0.096
11,GTTACTTA,0.0751
12,AATGCACG,0.0974
13,GTATGGGA,0.0804
14,CGAAAATC,0.0726
15,CACCATGA,0.0873
16,GATGCCGA,0.0738
17,ATGGATGC,0.082
18,AGGTGTGG,0.0847
19,ATGTGCAC,0.0959
20,AACAAGCC,0.0718
21,AGCATGTA,0.106
22,CCCGTGTC,0.0814
23,ATTCATGC,0.0905
24,GGGTGACC,0.0751
25,GGCGTGAA,0.0776
26,AGGTAACC,0.0749

row,Sequence,binding signal [normalized occupancy]
1,GGACAACA,0.0742
2,GACATGGC,0.0801
3,GCAAAGGA,0.0773
4,CTCGTGTA,0.103
5,AGTCACAC,0.0886
6,CAGCATAG,0.0739
7,AACATCTC,0.0748
8,CTTAACCC,0.0738
9,CCATATGG,0.123
10,ACTCGTGG,0.0955
11,GAAGCATC,0.076
12,CGCGCGAG,0.0787
13,AGTCACAA,0.0805
14,CCGTGGTA,0.0806
15,ACATGAAC,0.0866
16,ACACGTTA,0.118
17,GAACTAAC,0.0734
18,CGACCCTC,0.0724
19,CACGCGAC,0.131
20,CGTGCTTC,0.0896
21,ATCTCGTG,0.0991
22,CCATGAGC,0.0818
23,GTGTCGTA,0.0815
24,ATGCGTAG,0.0832
25,CCACGTTA,0.105
26,ACATGACG,0.0854

row,Sequence,binding signal [normalized occupancy]
1,AAGACAAG,0.0722
2,ACCCCGTG,0.108
3,ACACCACC,0.086
4,ACCTAACC,0.0792
5,GGAGTGCA,0.0787
6,CAACTATG,0.0846
7,CACACGAG,0.0978
8,CCCGTGAA,0.0812
9,GCGTGAGA,0.0965
10,AAGCGTTG,0.076
11,CCCGTGGC,0.0811
12,CTGCACGA,0.0824
13,CCATTCTA,0.0759
14,CATGCCCA,0.0953
15,CACGTTTC,0.105
16,AGTCACGG,0.0774
17,GCTACGAC,0.078
18,CCACGCCA,0.0991
19,AATCACGC,0.0974
20,AATGAGTA,0.077
21,CCATGTCC,0.0824
22,AGAACGCA,0.0762
23,AGAACAAT,0.0787
24,ACAGATCT,0.0745
25,GTGGGGCA,0.0781
26,TCCACGCA,0.0885

row,Sequence,binding signal [normalized occupancy]
1,CCTAGAAC,0.0744
2,ACCACGCG,0.187
3,ACGTAGCC,0.0725
4,AGAGCGTG,0.0963
5,CATACACC,0.0901
6,ACGAAAAG,0.0718
7,CAGCTGAA,0.0749
8,AAGTGAGG,0.0763
9,AGCCCTCC,0.0723
10,ACACGAGG,0.144
11,CCATGTGC,0.209
12,CTGTGATC,0.0728
13,ATGCGCAT,0.102
14,GACGCCTC,0.0726
15,AACGCGGC,0.0757
16,AATGCTAC,0.0772
17,CCTCCTCC,0.0782
18,AACATGGG,0.0935
19,CCGAACAA,0.0756
20,GCATGACA,0.088
21,AGCGTGCC,0.0969
22,AATAGAGC,0.0803
23,GTATGCAC,0.0856
24,CCCACGCG,0.148
25,ACCTGTAA,0.0823
26,AATGCATT,0.0797

row,Sequence,binding signal [normalized occupancy]
1,GAACGCTA,0.0771
2,AACAAATT,0.0736
3,CACGTGCG,0.641
4,CCACGGAC,0.0742
5,AAGTATAG,0.0813
6,ACTTGGGG,0.0791
7,ACGTGCCC,0.0948
8,AACGTGGC,0.107
9,ACCCACGA,0.0913
10,GCGATTCC,0.0814
11,ACCCAAAG,0.072
12,ACCTCAAA,0.0749
13,GGCGTGAC,0.0927
14,AGAGTTAA,0.0737
15,CGTACGCC,0.0757
16,CGGCATGC,0.109
17,AGCGCGTC,0.0772
18,AAAGGCAG,0.0731
19,GCATGCTA,0.112
20,ATATGGTA,0.0884
21,TCAGACGA,0.0739
22,GACGTGGC,0.0846
23,TGCCAAAA,0.0792
24,AACCACGT,0.123
25,ACCATTGC,0.0746
26,CAGGCGGG,0.0747

row,Sequence,binding signal [normalized occupancy]
1,AATGTGGA,0.0903
2,CTGTTATC,0.078
3,ACAACGGG,0.0774
4,AACGCGTG,0.123
5,CAGGTGCC,0.0785
6,CGTGGTCC,0.0896
7,AACTTATT,0.0797
8,ACGGTTAA,0.0751
9,CCACCATC,0.0768
10,ATCCGTGG,0.078
11,ACGTGGTA,0.115
12,AATCATGG,0.0832
13,AATGGGGA,0.0809
14,CACCCACA,0.0789
15,ACGTGTAG,0.103
16,GTTTACCA,0.0757
17,AAGTGTGG,0.0819
18,GGACGGCA,0.0718
19,GTGTGTCA,0.0887
20,ACGCGTGG,0.139
21,CGCCCATC,0.0733
